Experimental data published in PubChem BioAssay (Tox21).
Results filed as inconclusive are left out. Entries that show only a call come without a potency. A number with no mark means an inactive call. Active and inactive are the calls of the source. Calls follow the shape of the dose curve; as a rule, active = well fitted cell-killing curve with a large enough effect in the repeat runs; inconclusive = weak or mixed curves, or effect the other way; inactive = flat fitted curve, though single readings scatter.

test: qHTS RealTime-Glo MT Cell Viability Assay in HepG2 cells - 40 hour (AID 1224870); conditions: RealTime-Glo luminescence; series mostly up to 76.8 µM; also: nearly all actives have a fitted effect of over 50% in size
Excerpt: National Center for Advancing Translational Sciences [NCATS]
NIH Chemical Genomics Center [NCGC]
U.S. Environmental Protection Agency [EPA]
National Institutes of Environmental Health Sciences [NIEHS]
National Toxicology Program [NTP]
U.S. Food and Drug Administration [FDA]
Measure of cell viability is critical in the cell-base assay. Analysis of cell viability is necessary for the characterization of cell responses to cytotoxic drugs and environmental stress. A RealTime-Glo MT Cell Viability Assay to monitor cell viability in real time of continues cell culture during 40 hours of compound treatment was used to screen Tox21 10K library compounds in HepG2 cells. The RealTime-Glo MT Cell Viability Assay is a nonlytic, homogeneous, bioluminescent method to measure cell viability in real time using a simple, plate-based method. The assay involves adding NanoLuc luciferase and a cell-permeant prosubstrate to cells in culture. Viable cells reduce the proprietary prosubstrate to generate a substrate for NanoLuc luciferase. This substrate diffuses from cells into the surrounding culture medium, where it is rapidly used by the NanoLuc Enzyme to produce a luminescent signal. The signal correlates with the number of viable cells, making the assay well suited for cytotoxicity studies.
Tox21 Assay Protocol Summary:
The mixture of HepG2 cell suspension and reagents were dispensed at 600cells/6 ul/well in 1536-well tissue culture treated black solid bottom plates using a Multidrop dispenser. After the assay plates were incubated at a 37 C/5% CO2 incubator for 5 hours, 23 nL of compounds dissolved in DMSO, positive and negative controls was transferred to the assay plate by a pintool work station. The plates were incubated at 37 C for 40 hours. The luminescence intensity were measured at 0h, 8h, 16h, 24h, 32h and 40h time points using ViewLux plate reader during compound treatment.
Potency is read from the fitted curve at half-maximal effect.

SMILES | Potency | activity change, negative = cytotoxic
CCN(CC)C(=O)c1ccc(O)c(OC)c1 | inactive | 
c1ccc(CCCc2ccccn2)cc1 | inactive | 
C/C=C1\C(=O)C[C@H]2[C@@H]3CCC4=CC(=O)CC[C@]4(C)[C@H]3CC[C@]12C | inactive | 
NC(N)=NS(=O)(=O)c1ccc(N)cc1 | inactive | 
CCCCCCCCCCCCI | 22 µM (active) | 
CC(C)[C@H](N)C(=O)OCCOCn1cnc2c(=O)[nH]c(N)nc21 | inactive | 
CC(C)(C)N(CCO)CCO | inactive | 
COCCOC(=O)CC#N | inactive | 
Nc1cc(C(Cl)=C(Cl)Cl)c(S(N)(=O)=O)cc1S(N)(=O)=O | inactive | 
CC/C=C\C#N | inactive | 
N#CCN(CC#N)CCN(CC#N)CC#N | inactive | 
CCCCCCCCCCCCCCCCCC(=O)OCCCCCCCCCCCCCC(C)C | inactive | 
NS(=O)(=O)c1cc2c(cc1Cl)NC(CSCc1ccccc1)=NS2(=O)=O | inactive | 
OCCCCCCO | inactive | 
Cc1cc(C)c(NC(=O)CN(CC(=O)O)CC(=O)O)c(C)c1Br | inactive | 
C#CC(O)CCCCC (stereo not given) | inactive | 
O=C(O)c1ccc[n+]([O-])c1 | inactive | 
CCCCCCCCCCCCCCC | inactive | 
C#CC(O)C(CC)CCCC (stereo not given) | inactive | 
CC(O)CN(CCCN(C)C)CCCN(C)C (stereo not given) | inactive | 

SMILES | Potency | activity change, negative = cytotoxic
COC(=O)CCCC(=O)O | inactive | 
C=CCn1c(=O)n([C@@H]2O[C@H](CO)[C@@H](O)[C@H]2O)c2nc(N)[nH]c(=O)c21 | inactive | 
C=C(C)[C@H]1CC=C(C)CC1 | inactive | 
CCC(C)OC(=O)N1CCCCC1CCO (stereo not given) | inactive | 
O=S(=O)(O)c1ccccc1O | inactive | 
CCn1c(=O)c2c(nc(/C=C/c3ccc(OC)c(OC)c3)n2C)n(CC)c1=O | inactive | 
CN(C)C(=O)C(CCN1CCC(O)(c2ccc(Cl)cc2)CC1)(c1ccccc1)c1ccccc1 | 23.9 µM (active) | 
C=C(C)[C@@H]1CCC2=CC(=O)C[C@@H](C)[C@]2(C)C1 | inactive | 
CC(CCO)CCCC(C)(C)O (stereo not given) | inactive | 
CC1CCN(CCCC(=O)c2ccc(F)cc2)CC1 | inactive | 
Fc1ccccc1-c1ccccc1 | inactive | 
COc1cc(CCC(C)=O)ccc1O | inactive | 
C(=C(c1ccccc1)c1ccccc1)c1ccccc1 | inactive | 
Cn1ccc2cc3c(cc21)CCN3C(=O)Nc1cccnc1 |  | -0.975% [at 15.8 µM]
CCCCCN(CCCCC)C(=O)C(CCC(=O)O)NC(=O)c1ccc(Cl)c(Cl)c1 (stereo not given) | inactive | 
CCC(C)(C)C1CCC(OC)CC1 (stereo not given) | inactive | 
C=C(C)C(=O)NCCCN(C)C | inactive | 
COC(=O)CCCCCCCCC(=O)OC | inactive | 
CC(C)CCCCCCN | inactive | 
OC[C@H]1O[C@@H]2O[C@H]3[C@H](O)[C@@H](O)[C@@H](O[C@H]4[C@H](O)[C@@H](O)[C@@H](O[C@H]5[C@H](O)[C@@H](O)[C@@H](O[C@H]6[C@H](O)[C@@H](O)[C@@H](O[C@H]7[C@H](O)[C@@H](O)[C@@H](O[C@H]8[C@H](O)[C@@H](O)[C@@H](O[C@H]9[C@H](O)[C@@H](O)[C@@H](O[C@H]1[C@H](O)[C@H]2O)O[C@@H]9CO)O[C@@H]8CO)O[C@@H]7CO)O[C@@H]6CO)O[C@@H]5CO)O[C@@H]4CO)O[C@@H]3CO | inactive | 
